Source: PubChem (several laboratories)
CYP2C19 act – human CYP2C19 activators, primary screen, biochemical, luminescence; 96,000 tested, under 10 active; activation factor at 5 µM; Cytochrome P450 2C19 (Homo sapiens), P33261; AID 1025, 2008; recombinant CYP2C19, luciferin-H EGE luminescence; active compounds read high; 0 = fully inhibited enzyme, 1 = untreated enzyme;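 active means activation factor of at least 2 at 5 µM in the primary screen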;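 further: 0 = wells with 2.5 mM tranylcypromine and 1 = vehicle-only wells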
CYP2C9 inh – blockers of cytochrome P450 2C9 activity – biochemical, luminescence, ADME assay, primary screen. P11712. CYP2C9 Supersomes, luciferin-H conversion. inhibition, % at 5 µM. hit rate 20% among 96,000. AID 777, 2007;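 active means blocking of liver enzyme CYP2C9 beyond about 50% at 5 µM, limit read from the data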
Cav32 inh – Cav3.2 calcium influx blockers – cell-based, Fluo-4 calcium fluorescence, FDSS, MLSMR library, primary screen; Voltage-dependent T-type calcium channel subunit alpha-1H (Homo sapiens), O95180; Cav3.2-expressing cells; active compounds read low; B-score at 10 µM; hit rate 4% among 100,000;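 active means single-dose well whose peak fluorescence ratio is a statistical outlier from its plate by either plate-standardised score or position-corrected B-score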
CYP2C9 act – human CYP2C9 activators, primary screen, biochemical, luminescence. recombinant CYP2C9, luciferin-H conversion; active compounds read high; factor 1 = untreated enzyme, 0 = blocked. activation factor at 5 µM. Cytochrome P450 2C9 (Homo sapiens), P11712. hit rate 1.4% among 96,000;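 active means activation factor of 2 or more for CYP2C9 at a 5 µM dose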;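 further: 0 = sulfaphenazole-blocked wells and 1 = vehicle-only wells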
CYP2C19 inh – blockers of cytochrome P450 2C19 activity – biochemical, luminescence, ADME assay, primary screen | P33261 | CYP2C19 Supersomes, luciferin-H EGE luminescence, 30 min | inhibition, % at 5 µM | hit rate 21% among 96,000 | AID 778, 2007;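 active means CYP2C19 inhibition above a set limit at 5 µM in the primary screen, cut at about 50% in these data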;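 further: plate controls were negative control wells for no effect and 2.5 mM tranylcypromine positive control for full effect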
* = called active by the depositor; . = no result shown. Compounds with a hit are over-represented: about 27% of the library has one in this group of screens.

SMILES	CYP2C19 act	CYP2C9 inh	Cav32 inh	CYP2C9 act	CYP2C19 inh
N#CCCn1nnc(-c2ccccc2F)n1	1	-8.6	2.01	1.1	-0.8
CCN(CC)Cc1c[nH]c2c(C(=O)OC)cccc12	.	.	0.37	.	.
CCOc1ccccc1C(=O)NC1CC2CCCC(C1)N2C1CC1 (stereo unspecified)	0.8	69.0*	-0.162	0.3	22.0
CCOc1ccc(C(=O)Nc2ccccc2N2CCCC2)cc1	0.9	-9.1	-1.03	1.1	10.2
COc1cc(C(=O)OCC(=O)N(C)Cc2ccccc2)cc(OC)c1OC	.	.	0.554	.	.
CCN(CCO)Cc1csc2ccc(Br)cc12	0.6	-28.2	0.242	1.3	37.6
O=C(NCCCN1CCN(c2ccc(F)cc2)CC1)c1cccc(N2CCCC2=O)c1	0.2	28.5	0.753	0.7	80.2*
c1ccc(-c2csc(-n3cnnn3)n2)cc1	0.4	11.8	0.301	0.9	62.4*
CCC(C)[C@H](N)c1cn([C@@H](CCCCN)C(=O)N2CCNCC2)nn1 (stereo partly specified)	.	.	0.533	.	.
CC(C)[C@H](NS(=O)(=O)c1ccccc1)C(=O)OCn1nnc2ccccc2c1=O	0.6	17.9	-0.347	0.8	36.7
COc1ccc(C(=O)/C=C\c2ccc(NC(=O)c3cccs3)cc2)cc1	0.8	4.7	-1.43	1	19.4
CN1/C(=C/C=N/n2cnnc2)C(C)(C)c2ccccc21	0.1	36.0	0.105	0.6	92.0*
COc1cccc(C(=O)CSc2nnc(-c3ccco3)n2CC2CCCO2)c1 (stereo unspecified)	0.3	26.6	0.346	0.7	67.0*
CN1CCN(S(=O)(=O)c2ccc(-c3ccccc3)cc2)CC1	0.6	24.9	0.359	0.8	44.0
CCCNC(=O)C1CC(=O)N(c2ccc(OCC(=O)Nc3cc(C)cc(C)c3)cc2)C1 (stereo unspecified)	1.1	19.1	-0.505	0.8	-14.1
O=C(COc1ncnc2sccc12)N1CCN(S(=O)(=O)c2ccc(Cl)cc2)CC1	1	11.6	0.874	0.9	0.6
Cc1ccc2oc(=O)c3cnn(CC(=O)NCCCOC(C)C)c3c2c1	1	-11.2	0.0898	1.1	-2.2
COC(=O)c1cc(C#N)c(Oc2ccccc2OC)nc1C	0.3	51.8*	0.0929	0.5	71.7*
COC(=O)C1=C(C)NC2=C(C(=O)C(C(=O)OC)C(c3ccc(OC)cc3)C2)C1c1ccccn1 (stereo unspecified)	0.9	4.9	0.74	1	5.4
COc1ccc(C2C(C#N)=C(C)NC3=C2C(=O)c2ccccc23)cc1 (stereo unspecified)	0.9	12.6	-1.15	0.9	11.0
COc1ccccc1-c1nnc2sc(COc3ccc(Cl)cc3)nn12	0.2	87.8*	-2.78*	0.1	81.0*
CCOC(=O)N1CCN(C(=O)CCSc2ccccc2)CC1	0.3	37.9	0.248	0.6	71.3*
CCOC(=O)c1c(C)c(C(=O)NCc2ccccn2)c(C)n1C	1.1	-8.9	0.246	1.1	-7.9
O=C(CCNc1ccc(F)cc1)c1ccco1	0.3	-1.2	-0.0135	1	65.0*
CC(C)Cn1c(-c2csc3ccccc23)n[nH]c1=S	0.2	33.5	.	0.7	77.6*
SMILES	CYP2C19 act	CYP2C9 inh	Cav32 inh	CYP2C9 act	CYP2C19 inh
CC(=O)/C(=N/Nc1cccc(Cl)c1)N1CCOCC1	0.3	64.8*	-0.162	0.4	72.0*
COc1cccc(C(=O)N/N=C(/c2ccccc2)c2ccccn2)c1	0.8	41.5	-0.128	0.6	15.7
Clc1ccc(OCCCn2cncn2)cc1Cl	0	92.3*	-0.154	0.1	98.6*
COC(=O)C1=C(C)NC(C)=C(C(=O)OCCN(C)Cc2ccccc2)C1c1cccc([N+](=O)[O-])c1 (stereo unspecified)	.	.	-4.09*	.	.
Cc1nnc(NC(=O)C(C)Oc2ccc3c(C)cc(=O)oc3c2)s1 (stereo unspecified)	0.9	94.1*	0.535	0.1	12.2
COCC(=O)Nc1ccc(S(=O)(=O)Nc2cc(C)nc(C)n2)cc1	1	-2.6	0.482	1	-0.6
Cc1ccc2cc(C#N)c(N3CCCN(C(=O)C4CCCO4)CC3)nc2c1C (stereo unspecified)	0.1	82.2*	-1.98	0.2	85.1*
CCc1ccc(NC(=O)CNS(=O)(=O)c2c(C)noc2C)cc1	0.6	50.7*	.	0.5	37.1
Cc1nc2c3ccccc3nc(SCC(=O)N3CC(C)CC(C)C3)n2n1 (stereo unspecified)	0.5	23.1	.	0.8	54.3*
CCC(C)NC(=O)C1(C)CCC(=O)N1Cc1ccccc1OC (stereo unspecified)	1	-23.2	-0.0571	1.2	0.8
O=C(O)CP(=O)(c1ccccc1)c1ccccc1	1.1	14.1	-0.147	0.9	-5.0
COc1ccc(OC)c(N(CC(=O)NCCSc2ccccc2)S(C)(=O)=O)c1	0.1	89.6*	0.65	0.1	93.7*
C/C(Cl)=C/Cn1c(NCCCn2ccnc2)nc2c1c(=O)[nH]c(=O)n2C	0.5	89.6*	0.352	0.1	52.5*
N#Cc1c(NC(=O)CSc2nc(N)cc(=O)[nH]2)sc2c1CCCCCC2	0.4	30.1	1.1	0.7	57.5*
CCOC(=O)c1c(NC(=O)c2cccs2)sc2c1CCCC2	1	0.5	-0.0432	1	3.3
COc1ccc(OCC(=O)Nc2cccc(-c3nc4ccccc4[nH]3)c2)cc1	0.4	93.8*	-1.89	0.1	64.6*
Cc1cc(C(=O)NC(C)c2ccncc2)cs1 (stereo unspecified)	0.6	44.2	0.587	0.6	39.4
CCOC(=O)c1cc2sccc2n1CCCN1C(=O)c2ccccc2C1=O	0.7	69.3*	-2.61	0.3	32.5
Cc1nn(Cc2ccc(Cl)cc2)c2sc(C(=O)OCC(N)=O)cc12	0.9	75.7*	-0.0176	0.2	12.7
CCC(CC)C(=O)Nc1c2c(nn1-c1ccc(OC)cc1)CS(=O)(=O)C2	1	54.6*	0.734	0.5	1.9
COc1ccccc1CNS(=O)(=O)c1ccc(NC(C)=O)cc1	0.2	-114.0	-1.5	2.1*	77.2*
CCOc1ccc(S(=O)(=O)N2CCCC2)cc1	0.7	-25.8	0.299	1.3	31.6
CCSC1=C(C#N)C(c2ccccc2Cl)C(C(=O)c2cccs2)C(O)(C(F)(F)F)N1 (stereo unspecified)	0.9	49.1	-9.22*	0.5	14.9
O=C(C1CC1)N1CCc2cc(Br)cc(S(=O)(=O)N3CCCCCC3)c21	0.1	21.3	-3.49	0.8	90.2*
CCCCCC(=O)N1CCN(CCN=CC2=C(O)CC(c3cccs3)CC2=O)CC1 (stereo unspecified)	0.7	16.8	0.153	0.8	26.3
Cc1cc(NC(=O)c2ccco2)ccc1NC(=O)Cc1cccs1	.	.	1.27	.	.
